Test results from the supplement of paper PMC10849652.
About 8,800 targets were measured; listed, in parts, are those with a hit and a random draw of the rest. About 0.5% of all pairs of compound and target were hits. Unmarked numbers belong to inactive results.

Experiments:
Assay in all cases: log2 fold change, soluble protein after heating vs DMSO (PISA); higher = thermal stabilisation; K562 lysate, 10 uM; active = over 0.2 and 3.5 SD of the protein, either way, in both replicates (recomputed)
alvocidib = compound: CN1CC[C@H](c2c(O)cc(O)c3c(=O)cc(-c4ccccc4Cl)oc23)[C@H](O)C1 [alvocidib]
Procedure, shortened: (§1)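 Soluble protein was defined as the supernatant remaining after 21,000xg for 90 min, following pooling of heated aliquots and adjustment to 0.5% NP-40 at 4°C. Before that, crude K562 extract at 1 mg/mL protein in PBS pH 7.4 with 1 mM MgCl2 was treated with 10 μM compound for 30 min and heated for 3 min across 48°C-58°C. Quantification used TMTpro 16plex LC-MS/MS with channel sums equalised, and values are log-two fold changes in thermal stability relative to solvent controls from duplicates.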

Tubastatin A = compound: CN1CCc2c(c3ccccc3n2Cc2ccc(C(=O)NO)cc2)C1 [Tubastatin A]
Procedure, shortened: as §1

[1] = compound: CNC(=O)C1=CC=CC=C1NC2=NC(=NC=C2Cl)NC3=C(C=C(C=C3)N4CCOCC4)OC
Procedure, shortened: as §1

defactinib = compound: CNC(=O)c1ccc(Nc2ncc(C(F)(F)F)c(NCc3nccnc3N(C)S(C)(=O)=O)n2)cc1 [defactinib]
Procedure, shortened: as §1

[2] = compound: CNc1nc(-c2ccc3c(N)n[nH]c3c2)cc(N2C[C@@H](C(=O)NC3CCCCC3)CC[C@H]2C)n1
Procedure, shortened: as §1

encorafenib = compound: COC(=O)N[C@@H](C)CNc1nccc(-c2cn(C(C)C)nc2-c2cc(Cl)cc(NS(C)(=O)=O)c2F)n1 [encorafenib]
Procedure, shortened: as §1

[3] = compound: COC(=O)[C@H](CCSC)NC(=O)C1=C(C=C(C=C1)NC[C@H](CS)N)C2=CC=CC=C2
Procedure, shortened: as §1

alisertib = compound: COc1cc(Nc2ncc3c(n2)-c2ccc(Cl)cc2C(c2c(F)cccc2OC)=NC3)ccc1C(=O)O [alisertib]
Procedure, shortened: as §1

[4] = compound: COc1cc2nc(-c3cc(F)ccc3O)nc(N[C@@H]3CNC[C@H]3C(C)(C)O)c2cc1OC
Procedure, shortened: as §1

gefitinib = compound: COc1cc2ncnc(Nc3ccc(F)c(Cl)c3)c2cc1OCCCN1CCOCC1 [gefitinib]
Procedure, shortened: as §1

Sequence of UniProt Q6NXE6 (Q6NXE6 whole entry, looked up): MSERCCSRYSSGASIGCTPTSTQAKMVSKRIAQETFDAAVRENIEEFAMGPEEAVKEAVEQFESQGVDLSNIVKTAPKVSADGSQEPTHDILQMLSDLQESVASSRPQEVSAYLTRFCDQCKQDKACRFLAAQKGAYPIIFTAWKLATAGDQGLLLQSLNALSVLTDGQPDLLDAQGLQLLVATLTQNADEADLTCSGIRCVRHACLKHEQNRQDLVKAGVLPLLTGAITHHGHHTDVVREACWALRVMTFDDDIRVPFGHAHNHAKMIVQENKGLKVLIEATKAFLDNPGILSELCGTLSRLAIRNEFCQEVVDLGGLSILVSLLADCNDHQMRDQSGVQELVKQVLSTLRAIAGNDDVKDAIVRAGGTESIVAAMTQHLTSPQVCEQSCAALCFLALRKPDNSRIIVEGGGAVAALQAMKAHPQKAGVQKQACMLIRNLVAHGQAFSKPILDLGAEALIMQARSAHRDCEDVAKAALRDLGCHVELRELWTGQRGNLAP
Sequence of UniProt Q9Y303 (Q9Y303 whole entry, looked up): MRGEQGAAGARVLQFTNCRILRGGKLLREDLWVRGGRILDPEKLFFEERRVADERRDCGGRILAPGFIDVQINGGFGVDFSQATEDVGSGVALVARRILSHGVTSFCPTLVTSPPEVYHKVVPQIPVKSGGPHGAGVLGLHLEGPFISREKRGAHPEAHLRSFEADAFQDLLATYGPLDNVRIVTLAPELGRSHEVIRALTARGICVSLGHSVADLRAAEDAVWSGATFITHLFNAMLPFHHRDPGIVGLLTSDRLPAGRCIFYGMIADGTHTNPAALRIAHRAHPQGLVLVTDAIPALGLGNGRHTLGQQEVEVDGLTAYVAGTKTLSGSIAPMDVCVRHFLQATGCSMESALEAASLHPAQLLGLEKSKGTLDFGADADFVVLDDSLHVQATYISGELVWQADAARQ
Sequence of UniProt O43182 (O43182 whole entry, looked up): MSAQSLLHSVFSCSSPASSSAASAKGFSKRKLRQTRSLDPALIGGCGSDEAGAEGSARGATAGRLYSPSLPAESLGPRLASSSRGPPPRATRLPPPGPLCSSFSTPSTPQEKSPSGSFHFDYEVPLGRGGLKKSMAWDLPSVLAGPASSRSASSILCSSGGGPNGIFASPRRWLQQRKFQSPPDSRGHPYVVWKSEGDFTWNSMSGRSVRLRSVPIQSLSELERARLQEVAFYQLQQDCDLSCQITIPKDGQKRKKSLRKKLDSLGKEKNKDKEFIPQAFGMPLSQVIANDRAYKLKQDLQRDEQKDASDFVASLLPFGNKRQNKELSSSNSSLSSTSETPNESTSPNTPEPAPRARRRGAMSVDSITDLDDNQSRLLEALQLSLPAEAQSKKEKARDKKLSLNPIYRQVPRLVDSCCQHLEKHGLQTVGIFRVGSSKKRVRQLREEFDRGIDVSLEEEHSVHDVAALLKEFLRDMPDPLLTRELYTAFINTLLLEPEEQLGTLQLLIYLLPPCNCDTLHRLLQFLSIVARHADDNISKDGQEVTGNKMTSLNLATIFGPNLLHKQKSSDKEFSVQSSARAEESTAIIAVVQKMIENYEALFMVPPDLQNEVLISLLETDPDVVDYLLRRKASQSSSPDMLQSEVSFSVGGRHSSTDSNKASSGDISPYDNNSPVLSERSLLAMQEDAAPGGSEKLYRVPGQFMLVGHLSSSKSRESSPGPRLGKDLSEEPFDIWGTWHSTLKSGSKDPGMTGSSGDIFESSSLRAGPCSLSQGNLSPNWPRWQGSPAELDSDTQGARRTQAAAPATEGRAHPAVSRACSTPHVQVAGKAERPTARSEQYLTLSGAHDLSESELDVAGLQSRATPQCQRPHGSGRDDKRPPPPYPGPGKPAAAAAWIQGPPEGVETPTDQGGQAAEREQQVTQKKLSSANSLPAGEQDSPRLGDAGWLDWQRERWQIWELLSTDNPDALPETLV
Sequence of UniProt Q9BRQ8 (Q9BRQ8 whole entry, looked up): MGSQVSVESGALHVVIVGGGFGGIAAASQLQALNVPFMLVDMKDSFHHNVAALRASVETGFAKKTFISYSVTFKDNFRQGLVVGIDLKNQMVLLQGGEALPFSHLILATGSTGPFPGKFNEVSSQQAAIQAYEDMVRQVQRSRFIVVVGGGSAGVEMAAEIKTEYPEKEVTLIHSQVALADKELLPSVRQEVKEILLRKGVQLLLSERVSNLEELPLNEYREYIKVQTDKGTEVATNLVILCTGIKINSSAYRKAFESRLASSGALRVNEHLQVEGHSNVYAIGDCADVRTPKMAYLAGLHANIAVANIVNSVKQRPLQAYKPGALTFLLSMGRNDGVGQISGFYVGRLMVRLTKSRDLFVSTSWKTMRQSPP
Sequence of UniProt P11310 (P11310 whole entry, looked up): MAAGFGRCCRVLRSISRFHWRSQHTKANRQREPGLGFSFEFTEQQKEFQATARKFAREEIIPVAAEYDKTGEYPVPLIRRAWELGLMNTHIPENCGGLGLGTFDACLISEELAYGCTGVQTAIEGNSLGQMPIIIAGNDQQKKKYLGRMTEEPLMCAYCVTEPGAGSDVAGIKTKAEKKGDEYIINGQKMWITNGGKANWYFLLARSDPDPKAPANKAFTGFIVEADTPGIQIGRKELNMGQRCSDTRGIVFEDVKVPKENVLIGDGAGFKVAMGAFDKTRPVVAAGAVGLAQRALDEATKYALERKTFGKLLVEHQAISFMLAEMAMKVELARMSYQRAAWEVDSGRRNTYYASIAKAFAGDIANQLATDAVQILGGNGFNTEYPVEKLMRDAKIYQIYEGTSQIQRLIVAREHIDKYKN
Sequence of UniProt P54886 (P54886 whole entry, looked up): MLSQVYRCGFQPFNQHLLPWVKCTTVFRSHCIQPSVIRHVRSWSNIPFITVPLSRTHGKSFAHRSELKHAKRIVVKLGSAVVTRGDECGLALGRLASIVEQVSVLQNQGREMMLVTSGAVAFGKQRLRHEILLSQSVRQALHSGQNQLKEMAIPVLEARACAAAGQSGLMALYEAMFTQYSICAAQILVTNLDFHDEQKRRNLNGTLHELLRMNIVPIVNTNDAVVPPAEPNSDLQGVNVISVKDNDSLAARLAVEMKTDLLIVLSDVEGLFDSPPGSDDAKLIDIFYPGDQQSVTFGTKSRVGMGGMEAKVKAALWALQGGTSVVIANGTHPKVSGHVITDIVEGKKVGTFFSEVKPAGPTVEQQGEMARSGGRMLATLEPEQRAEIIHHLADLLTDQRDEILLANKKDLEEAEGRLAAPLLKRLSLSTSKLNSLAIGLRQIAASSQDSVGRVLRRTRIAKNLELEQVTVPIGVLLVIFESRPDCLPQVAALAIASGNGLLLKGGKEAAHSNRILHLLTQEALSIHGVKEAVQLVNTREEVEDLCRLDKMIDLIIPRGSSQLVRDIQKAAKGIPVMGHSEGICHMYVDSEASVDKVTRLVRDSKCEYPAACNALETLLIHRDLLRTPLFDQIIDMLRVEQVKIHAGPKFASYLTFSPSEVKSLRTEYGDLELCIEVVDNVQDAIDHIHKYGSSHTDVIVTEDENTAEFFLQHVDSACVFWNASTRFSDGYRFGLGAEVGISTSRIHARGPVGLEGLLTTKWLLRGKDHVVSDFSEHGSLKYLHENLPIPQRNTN
Sequence of UniProt P35573 (P35573 whole entry, looked up): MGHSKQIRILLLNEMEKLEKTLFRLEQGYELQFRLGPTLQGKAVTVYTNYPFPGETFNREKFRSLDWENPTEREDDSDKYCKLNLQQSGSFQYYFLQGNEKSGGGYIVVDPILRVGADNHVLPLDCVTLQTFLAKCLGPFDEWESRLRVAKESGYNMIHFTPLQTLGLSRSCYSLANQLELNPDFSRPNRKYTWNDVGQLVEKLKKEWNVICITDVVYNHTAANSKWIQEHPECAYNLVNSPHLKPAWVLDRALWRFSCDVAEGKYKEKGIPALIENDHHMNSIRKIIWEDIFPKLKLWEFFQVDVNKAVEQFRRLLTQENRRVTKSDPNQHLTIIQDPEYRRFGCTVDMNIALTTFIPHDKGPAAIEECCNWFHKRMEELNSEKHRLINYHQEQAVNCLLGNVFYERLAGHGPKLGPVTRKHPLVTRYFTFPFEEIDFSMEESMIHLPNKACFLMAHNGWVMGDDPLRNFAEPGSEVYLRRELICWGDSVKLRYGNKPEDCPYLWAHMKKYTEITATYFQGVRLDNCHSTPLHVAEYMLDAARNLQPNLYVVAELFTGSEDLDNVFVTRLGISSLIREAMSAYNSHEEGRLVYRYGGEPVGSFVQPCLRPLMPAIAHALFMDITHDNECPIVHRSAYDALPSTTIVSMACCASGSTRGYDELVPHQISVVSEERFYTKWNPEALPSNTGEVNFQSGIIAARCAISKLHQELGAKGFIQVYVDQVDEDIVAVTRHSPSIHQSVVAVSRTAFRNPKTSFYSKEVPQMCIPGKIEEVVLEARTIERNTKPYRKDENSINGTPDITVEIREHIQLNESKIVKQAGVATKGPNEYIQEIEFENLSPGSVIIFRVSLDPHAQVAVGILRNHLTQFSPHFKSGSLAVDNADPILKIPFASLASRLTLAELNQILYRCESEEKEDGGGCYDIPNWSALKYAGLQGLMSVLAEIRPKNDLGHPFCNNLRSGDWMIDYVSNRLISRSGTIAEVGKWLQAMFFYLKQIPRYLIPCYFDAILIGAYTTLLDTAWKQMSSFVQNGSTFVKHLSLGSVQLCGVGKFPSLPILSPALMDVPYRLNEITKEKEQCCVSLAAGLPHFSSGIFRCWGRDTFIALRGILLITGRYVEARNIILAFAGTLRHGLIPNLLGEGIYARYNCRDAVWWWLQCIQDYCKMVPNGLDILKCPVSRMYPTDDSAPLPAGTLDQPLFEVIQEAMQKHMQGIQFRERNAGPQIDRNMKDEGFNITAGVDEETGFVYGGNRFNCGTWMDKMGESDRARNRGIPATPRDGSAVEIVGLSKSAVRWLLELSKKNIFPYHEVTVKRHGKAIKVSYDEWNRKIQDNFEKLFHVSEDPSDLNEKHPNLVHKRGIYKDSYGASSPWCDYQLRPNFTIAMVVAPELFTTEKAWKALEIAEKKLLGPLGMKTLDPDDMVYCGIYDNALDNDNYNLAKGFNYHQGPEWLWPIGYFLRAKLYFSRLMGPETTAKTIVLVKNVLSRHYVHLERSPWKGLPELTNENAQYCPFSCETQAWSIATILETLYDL

Target	log2 fold change (alvocidib)	log2 fold change (Tubastatin A)	log2 fold change [1]	log2 fold change (defactinib)	log2 fold change [2]	log2 fold change (encorafenib)	log2 fold change [3]	log2 fold change (alisertib)	log2 fold change [4]	log2 fold change (gefitinib)
ALDH18A1 (UniProt P54886)	-0.005	-0.049	0.005	0.006	-0.01	-0.009	0.062	0.01	0.017	0.001
ARHGEF1 (UniProt M0QZR4)	0.011	-0.085	0.016	-0.005	-0.016	0.022	0.063	0.001	-0.01	-0.014
AGTPBP1 (UniProt Q9UPW5)	0.034	0.046	0.024	-0.058	-0.001	-0.014	-0.031	0.097	-0.039	-0.004
ARMC6 (UniProt Q6NXE6)	0	-0.171	0	-0.003	-0.103	0.037	0.234 (active)	0.005	-0.014	0.041
AGL (UniProt P35573)	0.046	-0.099	0.014	0.024	-0.002	0.008	0.178	-0.004	-0.012	-0.007
AKAP8L (UniProt Q9ULX6)	-0.003	-0.183	0.008	0.003	-0.109	0.059	-0.032	0.043	0.011	0.009
AMDHD2 isoform 3 (UniProt Q9Y303)	-0.016	0	0.018	0.014	0.018	-0.028	0.1	0.023	-0.013	0.034
ARHGAP6 (UniProt O43182)	0.003	-0.201	0.129	0.012	-0.017	0.06	0.063	0.017	-0.012	-0.069
AIFM2 (UniProt Q9BRQ8)	-0.032	0.044	0.114	0.045	0.099	0.024	0.107	-0.032	-0.034	0.038
AFF1 isoform 2 (UniProt P51825)	-0.157	0.052	0.076	0.083	0.004	-0.001	-0.033	-0.043	0.157	-0.323
ACADM isoform 2 (UniProt P11310)	-0.022	-0.012	0.046	-0.01	0.386 (active)	-0.032	0.13	0.062	0.09	-0.024
ACIN1 isoform 5 (UniProt Q9UKV3)	-0.038	0.039	-0.034	-0.009	0.053	-0.004	-0.01	0.032	-0.003	0.001
ABHD12 isoform 2 (UniProt Q8N2K0)	0.02	0.001	0.039	-0.004	0.003	0.046	-0.018	-0.031	-0.03	-0.045
